This is a sample that favours compounds with a hit; in the whole collection about 1.3% have one here.
LYPLA2 counter: LYPLA2 inhibitors, primary screen, counter-screen for PME1 inhibitor project, biochemical, fluorescence polarization, FP-Rh probe ABPP. hit rate 0.38% among 320,000. inhibition, % at 5.9 µM. Acyl-protein thioesterase 2 (Homo sapiens), O95372. recombinant LYPLA2. AID 2177, 2009;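 active means inhibition above the screen-wide mean plus 3 SD, limit set per campaign, cut at about 26% in these data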
LYPLA1 counter: LYPLA1 inhibitors, primary screen, counter-screen for PME1 inhibitor project, biochemical, fluorescence polarization, FP-Rh probe ABPP; Acyl-protein thioesterase 1 (Homo sapiens), O75608; recombinant LYPLA1; inhibition, % at 5.9 µM; hit rate 0.16% among 320,000;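 active means inhibition above the mean of all tested compounds plus 3 SD, set per campaign, cut at about 14% in these data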;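 further: inhibitors block serine hydrolase probe labeling of LYPLA1 so polarization falls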
Target sequence (O75608 whole entry, looked up): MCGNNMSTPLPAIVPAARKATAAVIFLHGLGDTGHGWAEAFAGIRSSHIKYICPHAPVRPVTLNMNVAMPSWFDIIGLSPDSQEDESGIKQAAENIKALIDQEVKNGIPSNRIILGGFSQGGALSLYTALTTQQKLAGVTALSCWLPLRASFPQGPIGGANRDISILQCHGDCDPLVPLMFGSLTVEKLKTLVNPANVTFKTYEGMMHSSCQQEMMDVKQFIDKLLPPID
PME-1 inh: PME-1 inhibitors via competitive probe labeling, primary screen, biochemical, fluorescence polarization, FP-Rh probe, HTS. inhibition, % at 5.9 µM. Protein phosphatase methylesterase 1 (Homo sapiens), Q9Y570. recombinant PME-1. AID 2130, 2009. hit rate 0.53% among 320,000;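 active means inhibition above the campaign mean of all compounds plus 3 SD, cut at about 26% in these data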;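 further: competitive labeling of PME-1 active site by serine hydrolase directed probe; inhibitors block probe labeling so polarization falls and inhibition rises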
Target sequence (Q9Y570 whole entry, looked up): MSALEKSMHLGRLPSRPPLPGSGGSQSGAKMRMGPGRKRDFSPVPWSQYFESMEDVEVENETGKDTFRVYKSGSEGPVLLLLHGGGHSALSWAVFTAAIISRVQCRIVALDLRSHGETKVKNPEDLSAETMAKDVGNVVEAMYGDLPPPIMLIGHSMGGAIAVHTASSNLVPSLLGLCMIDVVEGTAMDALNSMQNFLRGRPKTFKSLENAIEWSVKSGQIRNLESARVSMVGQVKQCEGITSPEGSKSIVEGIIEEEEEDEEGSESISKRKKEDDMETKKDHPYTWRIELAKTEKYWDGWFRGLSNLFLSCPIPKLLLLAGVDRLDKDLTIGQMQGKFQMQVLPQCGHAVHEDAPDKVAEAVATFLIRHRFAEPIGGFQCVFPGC
Fam108B inh: mouse Fam108B serine hydrolase inhibitors, primary screen, counter-screen for RBBP9 inhibitor project, biochemical, fluorescence polarization; inhibition, % at 9.51 µM; hit rate 0.33% among 300,000; recombinant Fam108B, FP-Rh probe fluorescence polarization;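 active means inhibition above the screen mean inhibition plus 3 SD, computed separately per campaign, cut at about 18% in these data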;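 further: inhibitors lower polarization as less probe binds the enzyme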
PREPL inh: PREPL enzyme inhibitors, primary screen, biochemical, fluorescence polarization; Prolyl endopeptidase-like (Homo sapiens), Q4J6C6; recombinant PREPL, fluorescence polarization activity-based probe; inhibition, % at 5.96 µM; hit rate 0.68% among 320,000; AID 2751, 2010
PREPL inh cf: human PREPL enzyme inhibitors, confirmation, biochemical, fluorescence polarization; inhibition, % at 5.96 µM; hit rate 67% among 2,000; recombinant PREPL, fluorescence polarization activity probe; shares compounds with PREPL inh
Of the large screens only hits and unclear results are named; the others gave an inactive call (follow-up assays come after a bar, where shown); ! = not active in a repeat. Unless noted, no stated cut-off is given here; in the data, active means inhibition above about 43%; inactive means the rest.

Cc1noc(C)c1NC(=O)Nc1cccc2c1O[C@H](CN(C)C(=O)NC(C)C)[C@@H](C)CN([C@H](C)CO)C2=O	none (no result: LYPLA2 counter, LYPLA1 counter, PME-1 inh, Fam108B inh)
NC1=NC[C@H](Cc2ccccc2)N1CCCCC1CCCCC1	none
O=C(COC(=O)c1ccc[nH]c1=O)NC1CCCc2ccccc21 (configuration not stated)	none
CC[C@@H](C)[C@@H]1CN([C@@H](C)CN2CCC[C@H]2CN2C(N)=NC[C@@H]2Cc2ccccc2)C(=N)N1CCCC1CCCC1	PREPL inh 44 (no result: LYPLA2 counter, LYPLA1 counter, PME-1 inh, Fam108B inh) | PREPL inh cf 50
Nc1nonc1-n1nnc(C(=O)N/N=C/c2ccccn2)c1CNc1ccccc1	none
Cc1c(C(=O)N2CCN(c3ccccc3)CC2)sc2ncnc(N3CCC(C)CC3)c12	none
CCOC(=O)C1C(=O)NC(N2CCc3ccccc32)=NC1c1ccccc1 (configuration not stated)	PREPL inh 44 | PREPL inh cf inactive
Cc1noc(C)c1NC(=O)Nc1ccc2c(c1)C(=O)N([C@H](C)CO)C[C@H](C)[C@H](CN(C)C)O2	none (no result: LYPLA2 counter, LYPLA1 counter, PME-1 inh, Fam108B inh)
O=C(c1ccc(-c2cc(O)c3ncccc3c2)cc1)N1CCNCC1	PREPL inh 55.0 (no result: LYPLA2 counter, LYPLA1 counter, PME-1 inh, Fam108B inh) | PREPL inh cf 48.9
O=C(NCCCN1CCN(c2ccccc2F)CC1)Nc1ccc(F)cc1	none
O=C(Cn1c(=O)sc2ccccc21)Nc1ccc(O)cc1	none
CN(CC(=O)N1CCN(Cc2ccccc2)CC1)C(=O)Cc1cccc2ccccc12	none (no result: Fam108B inh)
O=C(CCn1ccc2ccccc21)Nc1ccc(N2CCOCC2)cc1	PREPL inh 44.6 | PREPL inh cf inactive
CCN1C(=O)/C(=C2/Sc3ccccc3N2CC)S/C1=N\c1ncn[nH]1	PME-1 inh 33.8, PREPL inh 47.8 | PREPL inh cf inactive
Cc1cc(OCC(=O)Nc2ccc(N3CCN(C)CC3)cc2)ccc1Cl	PREPL inh 70 | PREPL inh cf 56
Cc1ccc(Nc2nc(N/N=C/c3c[nH]c4ccccc34)nc(N3CCOCC3)n2)cc1	PREPL inh 44 | PREPL inh cf 60
O=C(Nc1ccncc1)c1ccccc1Cl	none
CON(c1nc(Cl)nc(N(C)C)n1)S(=O)(=O)c1ccc(C)cc1	none
Cc1c(C#N)c(N=CN(C)C)c(C(=O)c2ccc(Br)cc2)n1-c1ccc(Cl)cc1	PREPL inh 48 | PREPL inh cf 53
CCOC(=O)c1c(C)n(CC(O)c2ccccc2)c2ccc(O)cc12 (configuration not stated)	PREPL inh 171 | PREPL inh cf inactive
CC(=O)NC1=C(N(C)C2CCS(=O)(=O)C2)C(=O)c2ccccc2C1=O (configuration not stated)	none
COc1ccc(/C=C2/SC(=S)N(CC(=O)O)C2=O)cc1OCc1ccc(Cl)cc1	PREPL inh 66.1 | PREPL inh cf 66.5
CN(Cc1ccccc1)c1ccc(C(CC(N)=O)NC(=O)c2ccccc2)cc1[N+](=O)[O-] (configuration not stated)	none
Cc1cc(C)c(-c2csc(NC(=O)C3=NN(c4ccccc4)C(=O)CC3)n2)c(C)c1	none
O=C(c1cnn2c(C(F)F)cc(-c3ccccc3)nc12)N1CCOCC1	PREPL inh 60.8 | PREPL inh cf inactive
COc1ccc(C)cc1NC(=O)C1CCN(S(C)(=O)=O)CC1	none
CCc1ccc(-c2csc(NC(=O)C3=NN(c4ccccc4)C(=O)CC3)n2)cc1	PREPL inh 44 | PREPL inh cf inactive
Cc1cccc(N2CCN(C(=S)Nc3ccc4nc(N5CCOCC5)cc(C)c4c3)CC2C)c1 (configuration not stated)	PREPL inh 43.2 | PREPL inh cf inactive
O=C1/C(=C/c2cccc(Cl)c2)SC(=S)N1CCC(=O)N1CCCCC1CCO (configuration not stated)	PREPL inh 45 | PREPL inh cf 44
COC(=O)c1sccc1NC(=O)Nc1cccc(F)c1	none
CN(C)c1ccc(C2C=C(c3ccc(Cl)cc3OC(F)F)Nc3ncnn32)cc1 (configuration not stated)	PREPL inh 56.4 | PREPL inh cf 49.2
COCc1c(C(=O)N/N=C(/C)c2ccc(OCc3ccccc3)cc2)nnn1-c1nonc1N	none
CN1CCN(CCCNCc2cn(CCC#N)c3ccccc23)CC1	PREPL inh 49.1 | PREPL inh cf inactive
COc1ccc(NCc2nnc(SCc3ccc(Cl)cc3)n2-c2ccccc2)cc1	PREPL inh 51.8 | PREPL inh cf 49.0
CC1CCN(C(=O)CCNC(=O)c2ccccc2Cl)CC1	none
CC[C@@H](C)[C@@H]1CN([C@@H](CN2CCC[C@H]2CN2C(N)=NC[C@H]2C(C)C)C(C)C)C(=N)N1CCc1ccc(Cl)c(Cl)c1	PREPL inh 60 (no result: LYPLA2 counter, LYPLA1 counter, PME-1 inh, Fam108B inh) | PREPL inh cf 50
Nc1c(C(=O)NC2CCCC2)c2nc3ccccc3nc2n1N	PREPL inh 44.0 | PREPL inh cf inactive
COc1ccc(C(CCNCc2ccc(N(C)C)cc2)c2ccccc2)cc1 (configuration not stated)	PREPL inh 54 | PREPL inh cf 64
CCC[C@@H](CN1CCC[C@H]1CN1C(N)=NC[C@H]1C(C)C)N1C[C@@H](Cc2ccccc2)N(CCCC2CCCC2)C1=N	PREPL inh 57 (no result: LYPLA2 counter, LYPLA1 counter, PME-1 inh, Fam108B inh) | PREPL inh cf 55
Cc1ccc(C(=O)Oc2ccc(/C=C3\C(=N)N4N=C(N5CCOCC5)SC4=NC3=O)cc2)cc1	PREPL inh 62 | PREPL inh cf inactive
N#CCCN1CCN(Cn2c3ccccc3c3ccccc32)CC1	none
CC(/C=C/c1ccco1)=N/NC(=O)c1ccc(C)nc1	PREPL inh 60 | PREPL inh cf inactive
Cc1ccc(Nc2nc(N)nc(CSC(=S)N3CCN(c4ccccc4)CC3)n2)cc1	PREPL inh 63.9 | PREPL inh cf inactive
CC(NC(=O)c1cccnc1Sc1ccccc1)c1ccc(S(N)(=O)=O)cc1 (configuration not stated)	none
Cc1c(C(=O)Nc2nccs2)oc2ccc(Br)cc12	none (no result: LYPLA2 counter, LYPLA1 counter, PME-1 inh, Fam108B inh)
Cc1cccc(/N=C/c2sc3ccccc3c2O)n1	none
Cn1c(COc2ccc(F)cc2)nnc1SCC(=O)NC1CC1	none
Cc1ccc(Sc2cnn(-c3ccccc3)c(=O)c2Cl)cc1	PREPL inh 46 | PREPL inh cf inactive

Compound activity (PubChem)
